Source: PubChem
CHRM1 agonist – agonists of human M1 muscarinic receptor; P11229; CHO-K1 hM1, Fluo-8 calcium fluorescence, agonist mode; 0% DMSO, 100% acetylcholine EC100; activation, % at 3 µM; 0.33% of 360,000 active; AID 588814;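 active means activation above the run's mean compound activation plus 3 SD, cut at about 16% in these data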;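 further: peak over basal fluorescence ratio within a 140 s kinetic read after compound addition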
Target sequence (P11229 whole entry, looked up): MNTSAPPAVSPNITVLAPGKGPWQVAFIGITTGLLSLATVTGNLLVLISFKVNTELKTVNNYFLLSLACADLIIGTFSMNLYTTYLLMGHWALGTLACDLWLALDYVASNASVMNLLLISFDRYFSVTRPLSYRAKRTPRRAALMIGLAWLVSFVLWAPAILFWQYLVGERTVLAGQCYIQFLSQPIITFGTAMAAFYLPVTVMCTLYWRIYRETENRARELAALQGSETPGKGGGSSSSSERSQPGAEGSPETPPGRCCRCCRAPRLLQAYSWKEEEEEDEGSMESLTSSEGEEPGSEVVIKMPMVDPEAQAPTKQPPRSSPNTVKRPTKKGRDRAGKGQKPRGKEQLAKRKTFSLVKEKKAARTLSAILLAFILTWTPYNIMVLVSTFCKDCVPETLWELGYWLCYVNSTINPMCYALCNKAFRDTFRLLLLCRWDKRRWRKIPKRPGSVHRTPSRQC
CHO-K1 Ca antag – counter-screen for M1 antagonists: effect in parental CHO-K1 cells; ATP-induced calcium, Fluo-8 fluorescence; 0.6% of 360,000 active; inhibition, % at 3 µM;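 active means inhibition above a per-plate cutoff, the plate's mean sample inhibition plus 3 SD, cut at about 24% in these data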;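 further: 0% = DMSO plus EC80 ATP and 100% = DMSO alone without ATP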
M1 PAM – positive allosteric modulators of human M1 muscarinic receptor; P11229; CHO-K1 hM1, Fluo-8 calcium fluorescence, ACh EC20; 0% = ACh EC20, 100% = maximal ACh; activation, % at 3 µM; 0.088% of 360,000 active; in the data active means activation above about 19%, passing the limit was not always enough
CHRM1 antagonist – antagonists of human M1 muscarinic receptor; P11229; CHO-K1 hM1, Fluo-8 calcium fluorescence, ACh EC80 antagonist; inhibition, % at 3 µM; 1.3% of 360,000 active;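 active means percent inhibition above its own plate's cutoff, namely the mean of that plate's compound wells plus 3 SD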;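 further: peak over basal fluorescence ratio during 140 s after agonist addition; 0% = ACh EC80 plus DMSO and 100% = DMSO alone without agonist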
CHO-K1 Ca ag – M1 agonist counterscreen hit in parental CHO-K1 cells; AID 602248; Fluo-8 calcium fluorescence; scaled to maximal ATP response, vehicle zero; 0.48% of 360,000 active; activation, % at 3 µM; in the data active means activation above about 15%;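 further: untransfected CHO-K1 host cells lacking M1 receptor as counterscreen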
M1 PAM parental – M1 PAM counterscreen hit in parental CHO-K1 cells. activation, % at 3 µM. AID 602247. ATP EC20, Fluo-8 calcium fluorescence; 0% at ATP EC20, 100% at ATP max. 0.02% of 360,000 active;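 active means activation above the run cutoff, the mean activation of all test compounds plus 3 SD, cut at about 40% in these data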;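 further: peak over basal fluorescence ratio in a 140 s read after ATP addition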
The depositor's hits bear a star; ! = not confirmed by another sample. Most compounds without a hit are left out; they make up all but 2.3% or so of the library.

SMILES | CHRM1 agonist | CHO-K1 Ca antag | M1 PAM | CHRM1 antagonist | CHO-K1 Ca ag | M1 PAM parental
Oc1ccccc1N=N/C(=N/Nc1ccccc1O)c1ccccc1 | -5 | -13 | -1 | 2 | 0 | 17
Cc1cccc(NC(=O)CSc2nnc(-c3cnccn3)n2Cc2ccco2)c1 | -2 | 29* | -9 | 18 | -1 | -8
COc1ccc(CNC(=O)CN2C(=O)COc3ccc(S(=O)(=O)N4CCCCC4)cc32)cc1 | -4 | -12 | -1 | 0 | 0 | -7
CN(C(=O)Cn1c(=O)oc2cc(S(=O)(=O)N3CCCC3)ccc21)C1CCCCC1 | -4 | 4 | -1 | 2 | 0 | -10
COc1ccc(OC)c(C(=O)N2CCC(C(=O)c3ccc(F)cc3)CC2)c1 | 0 | 24* | -3 | 12 | 1 | -7
Cc1cc(N2CCCCC2)nc(N2CCCCC2)n1 | 28* | -5 | -14 | 15 | 2 | 23
CCOC(=O)CN1C(=O)NC(C)(c2ccc(OC(F)F)cc2)C1=O (stereo not drawn) | 3 | -13 | 1 | -4 | 3 | 16
O=C(CCCc1nc(-c2ccc(Cl)cc2)no1)NC1CCCC1 | 0 | 4 | -11 | 37* | 17* | -5
Brc1ccc(-c2cnc3n2CCCC3)cc1 | -5 | 0 | -18 | 9 | 1 | 5
COc1ccc(OC)c(CCNC(=O)c2cccc(NC(=O)C3=C(C)OCCS3)c2)c1 | -1 | -7 | -12 | 19 | 5 | -5
CCC(C)Sc1cc(-c2nc3ccc(C)cn3c2NCc2ccccc2)ccc1OC (stereo not drawn) | -6 | 25*! | -29 | 63* | 3 | -17
Cc1cc(OC2CCCCC2)nc(NCc2ccccc2)n1 | -3 | 5 | 4 | -3 | 0 | -2
O=C(NC(=S)Nc1ccc(CN2CCOCC2)cc1)c1ccc(-c2cccc(Cl)c2)o1 | -6 | -9 | -23 | 58* | 2 | 10
c1cc2c(cc1CN1CCN(C3CCCCCC3)CC1)OCO2 | -10 | -15 | -25 | 64* | 0 | 3
Cc1ccc(C2(C)NC(=O)N(CC(=O)Nc3ccc4c(c3)OCO4)C2=O)cc1 (stereo not drawn) | 5 | 0 | 6 | -8 | 2 | -1
COc1ccc(-c2c(-c3cc(OC)cc(OC)c3)n(C)c3ccc(Br)cc23)cc1 | -2 | -3 | 1 | 10 | 0 | -7
COc1ccc2oc(=O)c(C(=O)NCc3ccc(F)cc3)cc2c1 | 3 | 4 | 8 | -7 | 16* | 12
Cc1c(C(=O)N(C)Cc2ccc(F)cc2)sc(=O)n1Cc1ccc(Cl)c(Cl)c1 | 3 | -1 | 2 | -7 | 1 | 8
Oc1ccc(Cl)cc1CNCc1ccc(F)cc1 | 18* | -14 | 6 | -5 | 10 | 11
O=C(NCCc1ccc(F)cc1)C(=O)NCC1CCCN1S(=O)(=O)c1ccccc1 (stereo not drawn) | 2 | 11 | -7 | 27* | 10 | -9
Nc1ccc2c3c(cccc13)C(=O)N(c1ccccc1)C2=O | 121* | 26* | -24 | 52* | 50* | -20
O=C(CCc1ccccc1)Nc1ccnn1C1CCN(C/C=C/c2ccccc2)CC1 | 0 | -13 | -2 | -6 | 2 | 10
c1ccc(C(c2nnnn2C2CCCC2)N2CCCCCC2)nc1 (stereo not drawn) | -13 | 19 | -27 | 34* | 0 | -6
CCOC(=O)C1CCN(c2ncnc3c2oc2ccc(Cl)cc23)CC1 | -1 | 27* | -6 | 6 | 1 | -5
O=[N+]([O-])c1ccc2cn[nH]c2c1 | 0 | 35* | 1 | -19 | 2 | -10
COc1ccc(NC(=O)c2cc(C3CCCCN3S(C)(=O)=O)on2)c(C)c1 (stereo not drawn) | 3 | 28* | 13 | -14 | 1 | -17
Cc1ccc(NC(=O)C(C)N2CCc3ccccc3C2)cc1 (stereo not drawn) | -9 | -9 | -4 | 6 | 0 | 5
O=C(NCc1ccco1)C(=O)NCC1OCCN1S(=O)(=O)c1ccc(F)cc1 (stereo not drawn) | -4 | 5 | -9 | 14 | 0 | 1
